Source: article PMC7862700, “An all-to-all approach to the identification of sequence-specific readers for epigenetic DNA modifications on cytosine”

Experiments:
Test in all cases: DAPPL (digital affinity profiling via proximity ligation, sequencing); 10 mM Tris-HCl pH 7.5, 50 mM NaCl, 1 mM DTT, 4% glycerol, room temperature, 30 min; GST-TFs on glutathione beads, 16-mer random dsDNA library, 0.1% formaldehyde crosslink after washing; high values mean tight binding
FEV = target: T1, FEV (Homo sapiens, UniProt Q99581 1-238); conditions: protein: recombinant; tags: N-terminal GST; dsDNA, one strand shown
T1 sequence: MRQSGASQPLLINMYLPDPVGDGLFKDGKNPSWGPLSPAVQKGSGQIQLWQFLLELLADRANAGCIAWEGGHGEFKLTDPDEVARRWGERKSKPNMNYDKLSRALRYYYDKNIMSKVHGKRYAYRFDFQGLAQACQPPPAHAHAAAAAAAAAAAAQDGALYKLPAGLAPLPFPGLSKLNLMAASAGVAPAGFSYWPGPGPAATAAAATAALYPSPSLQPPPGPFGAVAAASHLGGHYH
In short: (§1)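 A tag-only sample was pooled with DNA-barcoded human transcription factors that had been expressed in yeast as GST fusions and captured on glutathione beads. The pools were incubated for 30 min at room temperature with 200 nmole of a random double-stranded 16-mer DNA library in Tris/NaCl/DTT/glycerol buffer, then washed, crosslinked with 0.1% formaldehyde, proximity-ligated (BsaI/T4 ligase, 1 h, 37 °C), PCR-amplified and sequenced on an Illumina NextSeq500. Binding signal is each hexamer's read frequency for a factor divided by its frequency for the tag-only sample.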

ETV5 = ETV5 (Homo sapiens, UniProt P41161 1-510); conditions: protein: recombinant; tags: N-terminal GST; dsDNA, one strand shown
ETV5, sequence (P41161 whole entry): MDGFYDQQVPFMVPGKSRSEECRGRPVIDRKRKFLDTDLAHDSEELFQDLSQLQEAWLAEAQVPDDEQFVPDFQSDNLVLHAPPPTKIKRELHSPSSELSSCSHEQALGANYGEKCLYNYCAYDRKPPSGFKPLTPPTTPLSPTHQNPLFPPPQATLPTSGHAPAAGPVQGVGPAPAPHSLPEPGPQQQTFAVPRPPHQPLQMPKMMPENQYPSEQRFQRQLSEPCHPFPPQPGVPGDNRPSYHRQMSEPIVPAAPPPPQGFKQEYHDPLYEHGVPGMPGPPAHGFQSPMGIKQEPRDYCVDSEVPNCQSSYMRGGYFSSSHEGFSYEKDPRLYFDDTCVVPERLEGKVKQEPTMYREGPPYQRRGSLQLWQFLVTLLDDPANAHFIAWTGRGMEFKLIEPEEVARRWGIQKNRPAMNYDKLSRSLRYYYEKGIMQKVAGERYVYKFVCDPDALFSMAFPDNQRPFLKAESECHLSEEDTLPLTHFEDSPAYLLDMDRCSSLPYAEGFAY
In short: as §1

HSF1 = HSF1 (Homo sapiens, UniProt Q00613 1-529); conditions: protein: recombinant; tags: N-terminal GST; chain copies: 3; dsDNA, one strand shown
HSF1, sequence (Q00613 whole entry): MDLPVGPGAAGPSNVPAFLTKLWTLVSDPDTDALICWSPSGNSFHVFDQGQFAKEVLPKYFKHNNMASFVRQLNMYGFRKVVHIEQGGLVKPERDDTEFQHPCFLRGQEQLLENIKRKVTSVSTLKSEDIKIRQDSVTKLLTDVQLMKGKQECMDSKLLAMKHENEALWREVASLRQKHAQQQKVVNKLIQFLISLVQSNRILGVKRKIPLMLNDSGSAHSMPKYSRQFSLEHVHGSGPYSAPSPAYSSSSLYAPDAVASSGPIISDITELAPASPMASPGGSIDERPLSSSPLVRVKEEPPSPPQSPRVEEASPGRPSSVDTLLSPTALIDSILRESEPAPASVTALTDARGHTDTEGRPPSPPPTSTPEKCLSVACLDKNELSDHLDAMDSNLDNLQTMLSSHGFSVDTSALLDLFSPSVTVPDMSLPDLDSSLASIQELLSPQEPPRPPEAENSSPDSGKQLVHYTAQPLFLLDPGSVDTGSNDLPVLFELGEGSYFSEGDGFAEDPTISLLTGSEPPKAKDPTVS
In short: as §1

SPIC = target: T2, SPIC (Homo sapiens, UniProt Q8N5J4 1-248); conditions: protein: recombinant; tags: N-terminal GST; dsDNA, one strand shown
T2 sequence: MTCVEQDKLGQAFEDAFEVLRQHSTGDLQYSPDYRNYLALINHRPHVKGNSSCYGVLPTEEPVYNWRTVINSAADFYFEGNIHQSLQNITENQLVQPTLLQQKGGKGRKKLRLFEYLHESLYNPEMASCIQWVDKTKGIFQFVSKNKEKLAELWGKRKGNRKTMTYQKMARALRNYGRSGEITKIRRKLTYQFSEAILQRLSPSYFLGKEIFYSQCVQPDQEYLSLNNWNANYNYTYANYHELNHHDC
In short: as §1

ELF4 = ELF4 (Homo sapiens, UniProt Q99607 1-663); conditions: protein: recombinant; tags: N-terminal GST; dsDNA, one strand shown
ELF4, sequence (Q99607 whole entry): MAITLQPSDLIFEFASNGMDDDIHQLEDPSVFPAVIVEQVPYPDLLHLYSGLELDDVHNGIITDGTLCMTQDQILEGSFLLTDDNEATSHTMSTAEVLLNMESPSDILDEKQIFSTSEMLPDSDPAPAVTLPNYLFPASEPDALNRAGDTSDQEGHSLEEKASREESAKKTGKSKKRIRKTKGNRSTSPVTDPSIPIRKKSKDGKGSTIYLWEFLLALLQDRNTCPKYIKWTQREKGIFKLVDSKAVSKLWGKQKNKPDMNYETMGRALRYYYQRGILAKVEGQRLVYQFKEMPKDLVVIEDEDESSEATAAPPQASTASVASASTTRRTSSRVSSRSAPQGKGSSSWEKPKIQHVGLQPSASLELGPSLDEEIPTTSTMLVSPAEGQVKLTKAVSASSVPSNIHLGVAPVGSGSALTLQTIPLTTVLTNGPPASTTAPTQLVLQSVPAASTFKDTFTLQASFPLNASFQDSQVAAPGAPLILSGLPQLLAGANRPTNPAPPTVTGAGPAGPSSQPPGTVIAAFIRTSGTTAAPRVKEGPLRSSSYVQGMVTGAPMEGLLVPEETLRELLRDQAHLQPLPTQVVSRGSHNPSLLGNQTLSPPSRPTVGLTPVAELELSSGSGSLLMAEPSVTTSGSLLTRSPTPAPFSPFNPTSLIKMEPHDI
In short: as §1

ELK4 = target: T3, ELK4 (Homo sapiens, UniProt P28324-2 1-405); conditions: protein: recombinant; tags: N-terminal GST; dsDNA, one strand shown
T3 sequence: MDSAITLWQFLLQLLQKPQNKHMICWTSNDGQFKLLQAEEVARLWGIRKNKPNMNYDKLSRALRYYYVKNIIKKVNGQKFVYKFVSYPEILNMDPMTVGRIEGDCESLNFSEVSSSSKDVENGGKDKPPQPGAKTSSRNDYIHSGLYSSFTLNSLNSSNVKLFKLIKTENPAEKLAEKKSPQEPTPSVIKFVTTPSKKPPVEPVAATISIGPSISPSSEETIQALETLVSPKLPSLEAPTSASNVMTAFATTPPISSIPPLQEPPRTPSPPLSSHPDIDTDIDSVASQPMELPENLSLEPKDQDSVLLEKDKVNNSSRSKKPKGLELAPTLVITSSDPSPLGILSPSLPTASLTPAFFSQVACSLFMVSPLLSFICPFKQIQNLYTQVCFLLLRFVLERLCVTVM
In short: as §1

ETV2 = target: T4, ETV2 (Homo sapiens, UniProt O00321 1-342); conditions: protein: recombinant; tags: N-terminal GST; dsDNA, one strand shown
T4 sequence: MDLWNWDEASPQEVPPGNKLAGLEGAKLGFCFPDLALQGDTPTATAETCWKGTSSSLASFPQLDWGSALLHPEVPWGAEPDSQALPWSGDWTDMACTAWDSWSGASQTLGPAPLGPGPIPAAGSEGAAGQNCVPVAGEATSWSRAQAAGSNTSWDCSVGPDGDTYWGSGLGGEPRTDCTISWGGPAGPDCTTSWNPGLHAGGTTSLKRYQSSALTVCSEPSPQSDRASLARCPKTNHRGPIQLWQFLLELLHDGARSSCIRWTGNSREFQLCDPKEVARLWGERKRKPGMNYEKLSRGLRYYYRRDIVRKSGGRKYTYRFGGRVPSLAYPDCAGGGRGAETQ
In short: as §1

ELF3 = target: T5, ELF3 (Homo sapiens, UniProt P78545 1-371); conditions: protein: recombinant; tags: N-terminal GST; dsDNA, one strand shown
T5 sequence: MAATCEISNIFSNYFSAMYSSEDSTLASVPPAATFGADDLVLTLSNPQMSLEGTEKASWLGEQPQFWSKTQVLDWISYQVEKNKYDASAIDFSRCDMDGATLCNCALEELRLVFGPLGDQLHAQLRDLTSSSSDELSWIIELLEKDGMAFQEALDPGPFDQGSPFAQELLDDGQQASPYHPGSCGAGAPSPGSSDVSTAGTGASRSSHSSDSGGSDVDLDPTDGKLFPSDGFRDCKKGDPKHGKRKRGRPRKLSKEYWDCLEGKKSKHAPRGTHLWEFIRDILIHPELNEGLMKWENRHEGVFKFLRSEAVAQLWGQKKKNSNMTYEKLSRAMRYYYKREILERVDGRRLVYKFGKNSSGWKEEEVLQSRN
In short: as §1

CRX = CRX (Homo sapiens, UniProt O43186 1-299); conditions: protein: recombinant; tags: N-terminal GST; dsDNA, one strand shown
CRX, sequence (O43186 whole entry): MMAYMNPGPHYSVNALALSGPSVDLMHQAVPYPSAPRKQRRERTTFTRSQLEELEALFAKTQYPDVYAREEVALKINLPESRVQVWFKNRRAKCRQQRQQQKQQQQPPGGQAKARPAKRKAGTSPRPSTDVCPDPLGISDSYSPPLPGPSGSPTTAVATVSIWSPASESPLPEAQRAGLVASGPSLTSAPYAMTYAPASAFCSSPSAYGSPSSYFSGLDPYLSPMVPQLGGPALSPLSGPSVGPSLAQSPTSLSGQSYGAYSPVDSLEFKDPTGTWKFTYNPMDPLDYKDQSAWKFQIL
In short: as §1

ETV1 = ETV1 (Homo sapiens, UniProt P50549 1-477); conditions: protein: recombinant; tags: N-terminal GST; dsDNA, one strand shown
ETV1, sequence (P50549 whole entry): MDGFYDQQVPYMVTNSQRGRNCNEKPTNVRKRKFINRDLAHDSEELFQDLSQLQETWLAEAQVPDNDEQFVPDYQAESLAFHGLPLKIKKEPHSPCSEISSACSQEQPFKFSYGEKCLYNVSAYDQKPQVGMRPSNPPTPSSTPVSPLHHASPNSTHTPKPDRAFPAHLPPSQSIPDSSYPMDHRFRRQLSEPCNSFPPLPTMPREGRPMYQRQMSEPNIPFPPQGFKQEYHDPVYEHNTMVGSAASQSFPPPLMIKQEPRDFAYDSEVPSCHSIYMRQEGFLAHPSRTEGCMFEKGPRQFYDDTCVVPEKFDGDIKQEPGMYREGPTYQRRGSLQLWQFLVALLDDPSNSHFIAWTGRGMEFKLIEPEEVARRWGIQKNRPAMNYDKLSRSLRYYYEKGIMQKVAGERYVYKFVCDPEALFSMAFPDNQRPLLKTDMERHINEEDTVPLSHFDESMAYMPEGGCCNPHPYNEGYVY
In short: as §1

ERF = target: T6, ERF (Homo sapiens, UniProt P50548 1-548); conditions: protein: recombinant; tags: N-terminal GST; dsDNA, one strand shown
T6 sequence: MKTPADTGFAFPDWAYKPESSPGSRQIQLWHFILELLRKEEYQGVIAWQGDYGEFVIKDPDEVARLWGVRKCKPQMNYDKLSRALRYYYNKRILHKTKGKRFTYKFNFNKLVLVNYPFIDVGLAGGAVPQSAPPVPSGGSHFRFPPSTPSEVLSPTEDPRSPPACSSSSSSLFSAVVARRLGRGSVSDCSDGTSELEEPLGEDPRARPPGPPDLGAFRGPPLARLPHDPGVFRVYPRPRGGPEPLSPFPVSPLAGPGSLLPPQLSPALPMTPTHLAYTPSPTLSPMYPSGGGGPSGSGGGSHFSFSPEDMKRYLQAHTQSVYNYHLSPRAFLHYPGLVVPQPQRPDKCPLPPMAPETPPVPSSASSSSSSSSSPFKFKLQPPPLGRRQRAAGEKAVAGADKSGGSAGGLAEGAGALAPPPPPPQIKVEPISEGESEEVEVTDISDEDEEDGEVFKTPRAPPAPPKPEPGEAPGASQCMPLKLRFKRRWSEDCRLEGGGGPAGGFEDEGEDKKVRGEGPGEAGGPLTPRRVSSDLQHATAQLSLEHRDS
In short: as §1

ETV3L = target: T7, ETV3L (Homo sapiens, UniProt Q6ZN32 1-361); conditions: protein: recombinant; tags: N-terminal GST; dsDNA, one strand shown
T7 sequence: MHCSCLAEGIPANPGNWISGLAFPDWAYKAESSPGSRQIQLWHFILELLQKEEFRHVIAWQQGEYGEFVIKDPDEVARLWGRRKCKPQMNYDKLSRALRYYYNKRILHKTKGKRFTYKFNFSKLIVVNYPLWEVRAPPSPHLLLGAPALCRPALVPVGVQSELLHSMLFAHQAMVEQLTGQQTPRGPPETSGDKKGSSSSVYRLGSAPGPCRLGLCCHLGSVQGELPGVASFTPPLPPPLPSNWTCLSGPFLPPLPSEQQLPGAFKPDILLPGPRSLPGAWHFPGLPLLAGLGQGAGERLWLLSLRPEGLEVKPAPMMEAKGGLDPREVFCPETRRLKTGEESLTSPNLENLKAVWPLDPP
In short: as §1

ETS2 = target: T8, ETS2 (Homo sapiens, UniProt P15036 1-469); conditions: protein: recombinant; tags: N-terminal GST; dsDNA, one strand shown
T8 sequence: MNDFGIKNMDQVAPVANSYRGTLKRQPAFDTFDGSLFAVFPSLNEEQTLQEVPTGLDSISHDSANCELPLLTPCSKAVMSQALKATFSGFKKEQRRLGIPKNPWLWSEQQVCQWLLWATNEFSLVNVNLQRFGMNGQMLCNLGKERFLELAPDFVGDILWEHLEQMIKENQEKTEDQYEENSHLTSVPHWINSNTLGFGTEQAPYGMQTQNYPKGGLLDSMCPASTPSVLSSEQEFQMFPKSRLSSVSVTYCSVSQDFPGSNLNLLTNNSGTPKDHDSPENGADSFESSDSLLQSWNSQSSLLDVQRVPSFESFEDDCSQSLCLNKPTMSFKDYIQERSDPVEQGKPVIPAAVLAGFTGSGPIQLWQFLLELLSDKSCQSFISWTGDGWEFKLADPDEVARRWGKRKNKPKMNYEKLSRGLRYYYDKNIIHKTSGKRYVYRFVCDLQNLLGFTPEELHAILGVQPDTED
In short: as §1

SPDEF = target: T9, SPDEF (Homo sapiens, UniProt O95238 1-335); conditions: protein: recombinant; tags: N-terminal GST; dsDNA, one strand shown
T9 sequence: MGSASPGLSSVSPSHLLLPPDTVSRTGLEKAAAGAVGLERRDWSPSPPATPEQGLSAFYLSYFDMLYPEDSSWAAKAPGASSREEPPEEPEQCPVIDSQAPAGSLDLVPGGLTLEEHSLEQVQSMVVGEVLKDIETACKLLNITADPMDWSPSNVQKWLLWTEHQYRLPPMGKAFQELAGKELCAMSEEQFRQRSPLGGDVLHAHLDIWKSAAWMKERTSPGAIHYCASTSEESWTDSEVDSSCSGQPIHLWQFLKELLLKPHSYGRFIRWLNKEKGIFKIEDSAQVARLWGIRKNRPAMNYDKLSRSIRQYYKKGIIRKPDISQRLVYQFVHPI
In short: as §1

ETV7 = target: T10, ETV7 (Homo sapiens, UniProt Q9Y603 1-341); conditions: protein: recombinant; tags: N-terminal GST; dsDNA, one strand shown
T10 sequence: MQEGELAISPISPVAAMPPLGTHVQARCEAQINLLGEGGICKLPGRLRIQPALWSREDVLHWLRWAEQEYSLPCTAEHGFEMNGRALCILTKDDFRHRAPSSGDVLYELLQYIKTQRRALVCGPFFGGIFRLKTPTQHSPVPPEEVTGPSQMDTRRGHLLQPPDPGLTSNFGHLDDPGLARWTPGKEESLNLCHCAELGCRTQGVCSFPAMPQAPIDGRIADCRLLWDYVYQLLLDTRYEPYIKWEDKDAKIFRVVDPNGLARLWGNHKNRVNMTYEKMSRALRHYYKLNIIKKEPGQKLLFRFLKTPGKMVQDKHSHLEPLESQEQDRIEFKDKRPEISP
In short: as §1

ELF5 = target: T11, ELF5 (Homo sapiens, UniProt Q9UKW6-2 1-255); conditions: protein: recombinant; tags: N-terminal GST; dsDNA, one strand shown
T11 sequence: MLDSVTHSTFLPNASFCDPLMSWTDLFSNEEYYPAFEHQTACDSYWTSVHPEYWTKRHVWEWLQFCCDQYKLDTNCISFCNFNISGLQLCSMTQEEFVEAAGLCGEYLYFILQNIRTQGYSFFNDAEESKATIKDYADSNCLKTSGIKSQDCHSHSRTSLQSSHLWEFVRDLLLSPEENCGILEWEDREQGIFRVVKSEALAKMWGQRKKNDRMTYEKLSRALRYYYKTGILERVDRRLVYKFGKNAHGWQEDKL
In short: as §1

ETV3 = target: T12, ETV3 (Homo sapiens, UniProt P41162-2 1-143); conditions: protein: recombinant; tags: N-terminal GST; dsDNA, one strand shown
T12 sequence: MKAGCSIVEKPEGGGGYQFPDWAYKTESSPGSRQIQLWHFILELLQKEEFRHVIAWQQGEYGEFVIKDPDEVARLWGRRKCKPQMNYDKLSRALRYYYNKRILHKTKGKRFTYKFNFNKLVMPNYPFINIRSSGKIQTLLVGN
In short: as §1

ETV6 = ETV6 (Homo sapiens, UniProt P41212 1-452); conditions: protein: recombinant; tags: N-terminal GST; dsDNA, one strand shown
ETV6, sequence (P41212 whole entry): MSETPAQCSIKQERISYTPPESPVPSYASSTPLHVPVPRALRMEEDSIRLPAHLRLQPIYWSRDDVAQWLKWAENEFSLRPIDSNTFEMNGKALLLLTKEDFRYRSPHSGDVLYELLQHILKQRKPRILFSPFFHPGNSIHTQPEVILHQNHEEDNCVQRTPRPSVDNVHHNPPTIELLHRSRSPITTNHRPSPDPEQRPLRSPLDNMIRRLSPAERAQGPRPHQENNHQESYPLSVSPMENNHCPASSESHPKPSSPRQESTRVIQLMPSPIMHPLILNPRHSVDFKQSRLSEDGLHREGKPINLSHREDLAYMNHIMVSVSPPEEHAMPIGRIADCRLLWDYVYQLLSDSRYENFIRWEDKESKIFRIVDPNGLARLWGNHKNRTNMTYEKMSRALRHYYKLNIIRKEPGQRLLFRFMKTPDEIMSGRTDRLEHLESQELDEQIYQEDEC
In short: as §1

TTTGGT
binding signal (FEV): 1.37 fold enrichment (6-mer frequency, TF over GST control)
binding signal (ETV5): 1.29 fold enrichment (6-mer frequency, TF over GST control)
binding signal (HSF1): 1.36 fold enrichment (6-mer frequency, TF over GST control)
binding signal (SPIC): 1.37 fold enrichment (6-mer frequency, TF over GST control)
binding signal (ELF4): 1.3 fold enrichment (6-mer frequency, TF over GST control)
binding signal (ELK4): 1.44 fold enrichment (6-mer frequency, TF over GST control)
binding signal (ETV2): 1.43 fold enrichment (6-mer frequency, TF over GST control)
binding signal (ELF3): 1.17 fold enrichment (6-mer frequency, TF over GST control)
binding signal (CRX): 1.51 fold enrichment (6-mer frequency, TF over GST control)
binding signal (ETV1): 1.36 fold enrichment (6-mer frequency, TF over GST control)
binding signal (ERF): 1.49 fold enrichment (6-mer frequency, TF over GST control)
binding signal (ETV3L): 1.36 fold enrichment (6-mer frequency, TF over GST control)
binding signal (ETS2): 1.43 fold enrichment (6-mer frequency, TF over GST control)
binding signal (SPDEF): 1.28 fold enrichment (6-mer frequency, TF over GST control)
binding signal (ETV7): 1.45 fold enrichment (6-mer frequency, TF over GST control)
binding signal (ELF5): 1.4 fold enrichment (6-mer frequency, TF over GST control)
binding signal (ETV3): 1.39 fold enrichment (6-mer frequency, TF over GST control)
binding signal (ETV6): 1.36 fold enrichment (6-mer frequency, TF over GST control)
